Experimental data reported in PubChem BioAssay (NCATS).
Records with an inconclusive call do not appear. Activity calls are given as the source filed them. Calls come from the whole dose curve; as a rule, active = well fitted inhibition curve with a large enough effect; inconclusive = small, poorly fitted or top-dose-only effect; inactive = flat fitted curve, though single readings scatter.

Assays:
Assay in all cases: qHTS profiling for inhibitors of Plasmodium falciparum proliferation (AID 504749); note: nearly all actives have a fitted effect of over 60% in size
Settings in all cases: P. falciparum in erythrocytes, SYBR Green DNA, 72 h; series mostly up to 28.7 µM
7G8 = system: 7G8
Method in brief: (§1)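 Three-day growth assay of blood-stage parasites in erythrocytes (0.3% parasitemia, 2.5% hematocrit) at 37 C, 5% CO2, quantified by SYBR Green DNA staining after overnight detergent lysis.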

C2A = system: C2A
Method in brief: as §1

CP192 = system: CP192
Method in brief: as §1

CP194 = system: CP194
Method in brief: as §1

CP203 = system: CP203
Method in brief: as §1

CP211 = system: CP211
Method in brief: as §1

CP217 = system: CP217
Method in brief: as §1

CP237 = system: CP237
Method in brief: as §1

CP266 = system: CP266
Method in brief: as §1

CP268 = system: CP268
Method in brief: as §1

CP269 = system: CP269
Method in brief: as §1

CP291 = system: CP291
Method in brief: as §1

CP329 = system: CP329
Method in brief: as §1

DIV30 = system: DIV30
Method in brief: as §1

HB3 = system: HB3
Method in brief: as §1

P94_40 = system: P94_40
Method in brief: as §1

PC15 = system: PC15
Method in brief: as §1

PC26 = system: PC26
Method in brief: as §1

PC49 = system: PC49
Method in brief: as §1

SC27B = system: SC27B
Method in brief: as §1

Measured: Potency

CC(C)C[C@H](NC(=O)[C@@H](Cc1c[nH]c2ccccc12)NC(=O)[C@@H](Cc1ccc(O)cc1)NC(=O)[C@@H](CO)NC(=O)[C@@H](Cc1c[nH]c2ccccc12)NC(=O)C(Cc1cnc[nH]1)NC(=O)C1CCC(=O)N1)C(=O)N[C@@H](CCCN=C(N)N)C(=O)N1CCC[C@@H]1C(=O)NCC(N)=O (some centres undefined)
inactive: all assays above

CC(=O)OCC1=C(C(=O)O)N2C(=O)C(NC(=O)Cc3ccccc3)C2SC1 (centres undefined)
inactive: all assays above

Cn1cc(O)nc1NC(=O)Nc1cccc(Cl)c1
not listed: CP329
inactive: all other assays above
